Measurements: PubChem BioAssay AID743289 (Broad Institute, 2014)
The list shows a part of the results. Active and inactive are the calls of the source.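 The calls were made as follows: active = compounds lowering fluorescence whose fitted half-maximal concentration is no more than twice their top tested dose; inconclusive = flat fit with 30 to 70% inhibition, or poor fit; inactive = the rest.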

What follows are compounds tested against Caspase-1 (Homo sapiens) (UniProt P29466) (assay: caspase-1 enzyme inhibition, selectivity check – biochemical, Z-YVAD-R110 fluorescence, cherry-pick, set 2, selectivity assay for caspase-6 inhibitor project, dose response (AID 743289)). Details: purified caspase-1, Z-YVAD-R110 cleavage fluorescence; series mostly up to 35 µM.
Chain of Caspase-1 (Homo sapiens) (P29466 whole entry, looked up): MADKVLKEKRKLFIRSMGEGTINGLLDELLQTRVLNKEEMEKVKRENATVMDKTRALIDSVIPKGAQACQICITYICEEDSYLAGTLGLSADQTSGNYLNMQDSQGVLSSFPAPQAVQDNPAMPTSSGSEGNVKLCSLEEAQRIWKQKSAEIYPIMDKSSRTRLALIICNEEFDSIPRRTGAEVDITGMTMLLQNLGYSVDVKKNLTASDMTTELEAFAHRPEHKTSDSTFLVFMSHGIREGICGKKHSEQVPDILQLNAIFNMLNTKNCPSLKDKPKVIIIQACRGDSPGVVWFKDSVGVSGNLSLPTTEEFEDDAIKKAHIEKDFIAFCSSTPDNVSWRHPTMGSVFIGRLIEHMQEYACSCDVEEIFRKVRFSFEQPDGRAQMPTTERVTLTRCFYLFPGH

outcome, inactive:
CCN(CC)CCCC(C)n1c2nc(=O)[nH]c(=O)c-2nc2cc(Cl)ccc21 (stereo not given)
CNS(=O)(=O)c1cccc(C(=O)OCC(=O)N2c3ccccc3NC(=O)C2(C)C)c1
O=c1ccc2c(-c3ccccc3S(=O)(=O)O)c3ccc(O)c(O)c3oc-2c1O
Cc1c(CCC(=O)O)c(=O)oc2c(C)c(OCc3ccccc3Cl)ccc12
COc1cc(NC(=O)COC(=O)c2ccc([N+](=O)[O-])s2)cc(OC)c1OC
